# Reference: the antibiotic and cytotoxicity screens of Wong et al. (2023)
# Hit rate of the full screen: of about 39,000 compounds, about 3,300 (8.5%) were called active. What follows is part of a selection rich in actives, with near analogues and random picks from the rest.
# Test system: HepG2
# Experiment: cytotoxicity call (relative viability < 0.9)
# Details: 10 µM
row,Structure (SMILES),cytotoxicity call
1,COc1ccc(NC(=O)Nc2ccc3c(c2)C(=O)N([C@H](C)CO)C[C@H](C)[C@@H](CN(C)C(=O)Nc2cccc4ccccc24)O3)cc1,inactive
2,C[C@H]1CN([C@@H](C)CO)C(=O)Cc2cc(NC(=O)Nc3ccc4c(c3)OCO4)ccc2O[C@H]1CN(C)Cc1ccc(-c2ccccc2)cc1,inactive
3,O=S(=O)([O-])c1cc(I)c(O)c2ncccc12.[Na+],active
4,O=C(O)C1CCOCC1,inactive
5,C[C@@H]1CN([C@H](C)CO)C(=O)c2cccc(NC(=O)CCCCCC(=O)Nc3ccccc3N)c2O[C@@H]1CN(C)C(=O)Nc1ccc(C(F)(F)F)cc1,inactive
6,O=C(C[C@H]1CC[C@@H]2[C@H](COC[C@@H](O)CN2S(=O)(=O)c2ccc(Cl)cc2)O1)N[C@H]1CCN(Cc2ccccc2)C1,inactive
7,COc1ccc2c3c([nH]c2c1)[C@@H](CO)N(C[C@]13CCN(CC1)C(=O)Nc1ccccc1)C(=O)Nc1ccc(cc1)F,inactive
8,C[C@@H]1CN([C@H](C)CO)C(=O)c2cc(NC(=O)Cc3cn(C)c4ccccc34)ccc2O[C@H]1CN(C)C(=O)Nc1ccc(C(F)(F)F)cc1,active
9,C[C@@H]1CN([C@@H](C)CO)C(=O)Cc2cc(NS(=O)(=O)c3ccc(Cl)cc3)ccc2O[C@@H]1CN(C)Cc1ccc(-c2ccccc2)cc1,inactive
10,CCCNC(=O)N1C[C@H](O)COC[C@H]2O[C@H](CC(=O)NCCCN3CCOCC3)CC[C@@H]21,active
11,C[C@H](CO)N1C[C@H](C)[C@@H](CN(C)S(=O)(=O)c2cn(C)cn2)Oc2ccc(N(C)C)cc2CC1=O,inactive
12,CO[C@@H]1CN(C)C(=O)c2ccc(NS(=O)(=O)c3ccccc3)cc2OC[C@H](C)N(C(=O)NC(C)C)C[C@@H]1C,inactive
13,O=C(Nc1ccccc1)c1ccccc1,inactive
14,C[C@H]1CCCCO[C@H](CN(C)Cc2ccc(Cl)c(Cl)c2)[C@@H](C)CN([C@@H](C)CO)C(=O)c2cc(NC(=O)NC3CCCCC3)ccc2O1,inactive
15,C[C@@H]1CN([C@H](C)CO)C(=O)c2cc(NC(=O)Nc3ccc(C(F)(F)F)cc3)ccc2O[C@@H]1CN(C)Cc1ccc(-c2ccccc2)cc1,active
16,COc1ccc(S(=O)(=O)N(C)C[C@@H]2Oc3ccc(NS(=O)(=O)c4c(C)noc4C)cc3C(=O)N([C@@H](C)CO)C[C@@H]2C)cc1,inactive
17,C[C@@H]1CN([C@@H](C)CO)S(=O)(=O)c2ccc(C#Cc3ccncc3)cc2O[C@@H]1CN(C)C(=O)C1CCOCC1,active
18,CC(C)NC(=O)Nc1ccc2c(c1)CC(=O)N([C@H](C)CO)C[C@H](C)[C@H](CN(C)S(=O)(=O)c1cccs1)O2,inactive
19,CC(C)(C)c1nc(-c2cccc(NS(=O)(=O)c3c(F)cccc3F)c2F)c(-c2ccnc(N)n2)s1,inactive
20,C[C@H]1CN([C@@H](C)CO)C(=O)c2cc(NC(=O)Nc3ccc4c(c3)OCO4)ccc2O[C@H]1CN(C)C(=O)Nc1ccc(C(F)(F)F)cc1,inactive
21,COc1ccc2c(=O)cc(-c3ccccc3)oc2c1OC,inactive
22,COCC(=O)N(C)C[C@H]1Oc2cc(C#Cc3ccccc3)ccc2S(=O)(=O)N([C@H](C)CO)C[C@H]1C,inactive
23,C[C@H](CO)N1C[C@H](C)[C@@H](CN(C)C(=O)Nc2ccc3c(c2)OCO3)OCCCC[C@H](C)Oc2ccc(NC(=O)CCC(F)(F)F)cc2C1=O,inactive
24,C[C@@H]1CCCCO[C@@H](CN(C)Cc2ccc(C(=O)O)cc2)[C@@H](C)CN([C@H](C)CO)C(=O)c2cc(NS(=O)(=O)c3cccs3)ccc2O1,inactive

row,Structure (SMILES),cytotoxicity call
1,CNCc1cccc2ccccc12,inactive
2,C[C@H](CO)N1C[C@H](C)[C@H](CN(C)S(=O)(=O)c2ccc(F)cc2)OCCCC[C@H](C)Oc2ccc(NC(=O)Nc3ccc(C(F)(F)F)cc3)cc2C1=O,inactive
3,C[C@@H]1CCCCO[C@H](CN(C)CC2CCCCC2)[C@H](C)CN([C@@H](C)CO)C(=O)c2cc(NC(=O)NC3CCCCC3)ccc2O1,inactive
4,C[C@H]1CN([C@@H](C)CO)C(=O)Cc2cc(NS(=O)(=O)c3cccs3)ccc2O[C@H]1CN(C)Cc1ccc(Oc2ccccc2)cc1,inactive
5,CC(C)NC(=O)N(C)C[C@@H]1Oc2ccc(NS(=O)(=O)c3ccccc3)cc2C(=O)N([C@@H](C)CO)C[C@H]1C,inactive
6,CC1OC(OC2C(O)CC(OC3C(O)CC(OC4CCC5(C)C(CCC6C5CC(O)C5(C)C(C7=CC(=O)OC7)CCC65O)C4)OC3C)OC2C)CC(O)C1O (configuration not stated),active
7,C=CC1=C(C)C2=NC/1=C\C1=NC(=C\C3=NC(=C\C4=NC(=C\2)/C(C)=C4CCC(=O)O)/C(CCC(=O)O)=C3C)/C(C=C)=C1C,inactive
8,C[C@H]1CCCCO[C@H](CN(C)C(=O)Nc2cccc3ccccc23)[C@@H](C)CN([C@@H](C)CO)C(=O)c2cc(NC(=O)c3ccncc3)ccc2O1,inactive
9,C[C@H]1CN([C@@H](C)CO)C(=O)c2cc(NC(=O)CCCCCC(=O)Nc3ccccc3N)ccc2O[C@@H]1CN(C)C(=O)Nc1ccc(F)cc1,inactive
10,C[C@H]1CN([C@@H](C)CO)C(=O)c2cc(NC(=O)Nc3ccc(C(F)(F)F)cc3)ccc2O[C@H]1CN(C)Cc1ccc(C(=O)Nc2ccccc2N)cc1,inactive
11,C[C@@H]1CCCCO[C@H](CN(C)Cc2ccc3c(c2)OCO3)[C@H](C)CN([C@H](C)CO)C(=O)c2cc(NC(=O)NC3CCCCC3)ccc2O1,inactive
12,COc1ccc(CN(C)C[C@H]2OCCCC[C@H](C)Oc3ccc(NC(=O)C4CCCCC4)cc3C(=O)N([C@@H](C)CO)C[C@H]2C)cc1,inactive
13,COc1ccc(NC(=O)N(C)C[C@@H]2OCCCC[C@@H](C)Oc3ccc(NS(=O)(=O)c4ccc(C)cc4)cc3C(=O)N([C@H](C)CO)C[C@H]2C)cc1,inactive
14,C[C@H]1CN([C@@H](C)CO)C(=O)c2cc(NC(=O)Nc3cccc4ccccc34)ccc2O[C@@H]1CN(C)Cc1ccc(-c2ccccc2)cc1,active
15,CCC(C)C(=O)OC1CC(C)C=C2C=CC(C)C(CCC3CC(O)CC(=O)O3)C21 (configuration not stated),inactive
16,O=C(O)CCN1CCCC1=O,inactive
17,C[C@H](CO)N1C[C@H](C)[C@@H](CN(C)S(=O)(=O)c2ccc3ccccc3c2)OCc2cnnn2CCCC1=O,inactive
18,CC(C)NC(=O)Nc1ccc2c(c1)C(=O)N([C@@H](C)CO)C[C@@H](C)[C@H](CN(C)Cc1ccc(C(F)(F)F)cc1)OCCCC[C@H](C)O2,inactive
19,CCCOc1c(-c2ccc3ccccc3n2)cnc2ccccc12,active
20,COc1ccccc1-c1ccc2c(c1)O[C@@H](CN(C)C(=O)c1ccncc1)[C@@H](C)CN([C@@H](C)CO)S2(=O)=O,inactive
21,C[C@H]1CN([C@@H](C)CO)S(=O)(=O)c2ccc(C#Cc3ccccc3F)cc2O[C@H]1CN(C)C(=O)c1ccc2c(c1)OCO2,inactive
22,C[C@H]1CCCCO[C@H](CN(C)Cc2ccc(C(=O)O)cc2)[C@@H](C)CN([C@@H](C)CO)C(=O)c2cc(NS(=O)(=O)c3ccc(F)cc3)ccc2O1,inactive
23,COc1ccccc1S(=O)(=O)N[C@H]1C=C[C@H](CC(=O)N2CCOCC2)O[C@@H]1CO,inactive
